In the supplement of paper PMC10849652:
About 8,800 targets were measured; listed, in parts, are those with a hit and a random draw of the rest. About 0.5% of all pairs of compound and target were hits.

Assays:
Test in all cases: log2 fold change, soluble protein after heating vs DMSO (PISA); higher = thermal stabilisation; K562 lysate, 10 uM; active = over 0.2 and 3.5 SD of the protein, either way, in both replicates (recomputed)
erlotinib = compound: C#Cc1cccc(Nc2ncnc3cc(OCCOC)c(OCCOC)cc23)c1 [erlotinib]
Summary of the method: (§1)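 A 30 min treatment with 10 μM compound was applied to crude K562 extract at 1 mg/mL protein in PBS pH 7.4 with 1 mM MgCl2. Heating for 3 min spanned 48°C-58°C, after which aliquots were pooled, adjusted to 0.5% NP-40 at 4°C and spun at 21,000xg for 90 min. TMTpro 16plex LC-MS/MS of the supernatant, with channel sums equalised, gave values recorded as log-two fold change in thermal stability against solvent controls, from duplicates.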

[1] = compound: C/C(=N\NC(=O)C1=CC(=CC=C1)S(=O)(=O)N2CCOCC2)/C3=C(C=CC(=C3)Cl)O
Summary of the method: as §1

[2] = compound: C1=CC(=CC=C1C2=NC3=C(N2)C=C(C=C3)C(=O)N)OC4=CC=C(C=C4)Cl
Summary of the method: as §1

[3] = compound: C1=CC2=C(C=CC(=C2)/C=C\3/C(=O)NC(=NCC4=CC=CS4)S3)N=C1
Summary of the method: as §1

[4] = compound: C1=CC2=NC=CN=C2C=C1/C=C/3\C(=O)NC(=O)S3
Summary of the method: as §1

[5] = compound: C1=CC=C(C=C1)C2=NC(=C(N2)C3=CC=NC=C3)C4=CC(=C(C=C4)Cl)O
Summary of the method: as §1

[6] = compound: C1=CC=C2C(=C1)C3=NNC4=CC=CC(=C43)C2=O
Summary of the method: as §1

[7] = compound: C1CCN(C1)C(=O)NC2=CC=CC(=C2)NC3=NC=C(C(=N3)NCCC4=CN=CN4)Br
Summary of the method: as §1

[8] = compound: C1CN(CCC1(CC2=CC=C(C=C2)Cl)N)C3=NC=NC4=C3C=CN4
Summary of the method: as §1

IRAK-1-4 Inhibitor I = compound: C1COCCN1CCN2C3=CC=CC=C3N=C2NC(=O)C4=CC(=CC=C4)[N+](=O)[O-] [IRAK-1-4 Inhibitor I]
Summary of the method: as §1

ibrutinib = compound: C=CC(=O)N1CCC[C@@H](n2nc(-c3ccc(Oc4ccccc4)cc3)c3c(N)ncnc32)C1 [ibrutinib]
Summary of the method: as §1

[9] = compound: CC(=O)c1cnc2ccc(-c3cc(Cl)c(O)c(Cl)c3)nc2c1N[C@H]1CC[C@H](CN(C)C)CC1
Summary of the method: as §1

ralimetinib = compound: CC(C)(C)Cn1c(N)nc2ccc(-c3[nH]c(C(C)(C)C)nc3-c3ccc(F)cc3)nc21 [ralimetinib]
Summary of the method: as §1

[10] = compound: CC(C)(O)CC(=O)NCCn1ccc2ncnc(Nc3ccc(Oc4cccc(C(F)(F)F)c4)c(Cl)c3)c21
Summary of the method: as §1

[11] = compound: CC(C)C1=C2N=C(C=C(N2N=C1)NCC3=CC=CC=C3)NCCCCCCN
Summary of the method: as §1

[12] = compound: CC1=C(C(CC(=O)N1)C2=CC=C(C=C2)C(F)(F)F)C(=O)NC3=C(C=C4C(=C3)C=NN4)F
Summary of the method: as §1

[13] = compound: CC1=C(C2=C(C=C1)C(=O)C3=CC=CC=C3N2CCCN)C
Summary of the method: as §1

[14] = compound: CC1=C(C=C(C=C1)NC(=O)C2=CC(=CC=C2)C(C)(C)C#N)NC3=CC4=C(C=C3)N=CN(C4=O)C
Summary of the method: as §1

[15] = compound: CC1=C(C=C(C=C1)NC(=O)C2=CC(=CC=C2)N(C)C)NC(=O)C3=CC=C(C=C3)O
Summary of the method: as §1

[16] = compound: CC1=CC=C(C=C1)SC2=C3C=C(SC3=CN=C2)C(=O)N
Summary of the method: as §1

Measured: log2 fold change

BNIP1 (UniProt Q12981)
Chain of UniProt Q12981 (Q12981 whole entry, looked up): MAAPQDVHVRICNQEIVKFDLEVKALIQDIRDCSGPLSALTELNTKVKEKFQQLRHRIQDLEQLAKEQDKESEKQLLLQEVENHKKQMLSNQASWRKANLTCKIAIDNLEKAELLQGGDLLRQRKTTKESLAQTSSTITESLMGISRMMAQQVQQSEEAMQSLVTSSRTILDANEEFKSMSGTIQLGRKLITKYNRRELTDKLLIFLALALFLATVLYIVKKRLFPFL
inactive: erlotinib -0.028 | [1] 0.05 | [2] -0.048 | [3] -0.011 | [4] -0.026 | [5] 0.071 | [6] -0.009 | [7] 0.002 | [8] 0.018 | IRAK-1-4 Inhibitor I -0.004 | ibrutinib 0.038 | [9] 0.005 | ralimetinib 0.01 | [10] -0.011 | [11] 0.051 | [12] 0.046 | [13] 0.005 | [14] 0.002 | [15] 0.024 | [16] 0.012

CBFA2T3 (UniProt O75081)
inactive: erlotinib -0.012 | [1] -0.01 | [2] -0.002 | [3] -0.006 | [4] 0.016 | [5] 0.004 | [6] -0.01 | [7] -0.043 | [8] -0.093 | IRAK-1-4 Inhibitor I -0.027 | ibrutinib 0.005 | [9] 0.016 | ralimetinib 0.019 | [10] -0.005 | [11] -0.013 | [12] -0.001 | [13] 0.003 | [14] -0.016 | [15] 0.022 | [16] -0.005

C1orf112 (UniProt Q9NSG2)
inactive: erlotinib -0.053 | [1] 0.015 | [2] 0.079 | [3] -0.008 | [4] -0.057 | [5] 0.026 | [6] 0 | [7] -0.046 | [8] 0.054 | IRAK-1-4 Inhibitor I -0.034 | ibrutinib 0.014 | [9] 0.038 | ralimetinib 0.022 | [10] -0.061 | [11] 0.017 | [12] 0.067 | [13] -0.085 | [14] -0.029 | [15] 0.036 | [16] 0.091

C15orf41 (UniProt Q9Y2V0)
Chain of UniProt Q9Y2V0 (Q9Y2V0 whole entry, looked up): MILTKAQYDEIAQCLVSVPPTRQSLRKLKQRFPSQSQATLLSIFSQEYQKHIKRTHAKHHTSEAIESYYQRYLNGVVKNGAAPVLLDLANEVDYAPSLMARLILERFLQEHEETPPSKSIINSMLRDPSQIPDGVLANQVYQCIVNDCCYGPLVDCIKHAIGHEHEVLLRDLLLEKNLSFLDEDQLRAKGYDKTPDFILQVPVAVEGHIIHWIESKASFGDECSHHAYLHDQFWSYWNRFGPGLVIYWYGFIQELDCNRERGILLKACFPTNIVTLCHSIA
inactive: erlotinib 0.008 | [1] 0.073 | [2] 0.032 | [3] 0.112 | [4] -0.097 | [5] 0.014 | [6] -0.04 | [7] -0.028 | [8] -0.076 | IRAK-1-4 Inhibitor I -0.012 | ibrutinib -0.028 | [9] -0.013 | ralimetinib -0.018 | [10] -0.029 | [11] 0.063 | [12] 0.006 | [13] 0.045 | [14] 0.023 | [15] 0.13 | [16] -0.106

CAMLG (UniProt P49069)
Chain of UniProt P49069 (P49069 whole entry, looked up): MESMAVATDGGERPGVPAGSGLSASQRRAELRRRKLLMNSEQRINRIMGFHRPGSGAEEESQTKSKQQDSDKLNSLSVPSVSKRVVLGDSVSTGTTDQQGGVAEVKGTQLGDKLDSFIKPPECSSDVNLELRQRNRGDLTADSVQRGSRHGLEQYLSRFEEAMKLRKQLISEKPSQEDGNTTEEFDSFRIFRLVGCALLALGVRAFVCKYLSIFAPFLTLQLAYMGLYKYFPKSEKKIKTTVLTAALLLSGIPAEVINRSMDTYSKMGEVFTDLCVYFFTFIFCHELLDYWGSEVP
inactive: erlotinib -0.002 | [1] 0.05 | [2] -0.013 | [3] 0.004 | [4] -0.001 | [5] 0.035 | [6] -0.033 | [7] 0.029 | [8] -0.028 | IRAK-1-4 Inhibitor I -0.025 | ibrutinib -0.019 | [9] -0.003 | ralimetinib 0.084 | [10] -0.023 | [11] 0.009 | [12] -0.068 | [13] -0.024 | [14] -0.028 | [15] 0.004 | [16] -0.012

AURKAIP1 (UniProt Q9NWT8)
active: [5] 0.432 | [15] -0.417
inactive: erlotinib -0.062 | [1] -0.093 | [2] 0.046 | [3] -0.031 | [4] -0.019 | [6] 0.025 | [7] -0.032 | [8] 0.064 | IRAK-1-4 Inhibitor I 0.095 | ibrutinib -0.055 | [9] -0.095 | ralimetinib -0.363 | [10] -0.222 | [11] 0.021 | [12] 0.029 | [13] -0.012 | [14] 0.135 | [16] -0.013

CDKN1C (UniProt P49918)
Chain of UniProt P49918 (P49918 whole entry, looked up): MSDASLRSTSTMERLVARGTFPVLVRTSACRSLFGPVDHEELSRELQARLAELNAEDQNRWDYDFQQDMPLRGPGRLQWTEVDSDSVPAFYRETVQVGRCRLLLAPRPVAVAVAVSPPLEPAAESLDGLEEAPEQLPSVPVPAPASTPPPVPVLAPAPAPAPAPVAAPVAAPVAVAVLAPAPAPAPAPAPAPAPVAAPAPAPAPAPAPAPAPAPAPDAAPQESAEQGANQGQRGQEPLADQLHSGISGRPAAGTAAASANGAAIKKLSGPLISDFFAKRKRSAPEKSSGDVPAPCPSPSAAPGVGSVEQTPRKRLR
active: [6] -0.461
inactive: erlotinib -0.021 | [1] 0.34 | [2] -0.015 | [3] -0.159 | [4] 0.065 | [5] -0.032 | [7] 0.053 | [8] 0.009 | IRAK-1-4 Inhibitor I 0.069 | ibrutinib 0.002 | [9] -0.001 | ralimetinib 0.055 | [10] -0.045 | [11] 0.077 | [12] 0.017 | [13] 0.006 | [14] -0.032 | [15] 0.023 | [16] 0.005

C18orf32 (UniProt Q8TCD1)
Chain of UniProt Q8TCD1 (Q8TCD1 whole entry, looked up): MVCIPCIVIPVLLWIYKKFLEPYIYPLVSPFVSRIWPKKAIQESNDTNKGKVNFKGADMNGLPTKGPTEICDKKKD
inactive: erlotinib 0.089 | [1] 0.126 | [2] 0.009 | [3] -0.06 | [4] -0.026 | [5] 0.011 | [6] 0.003 | [7] -0.049 | [8] -0.032 | IRAK-1-4 Inhibitor I -0.026 | ibrutinib 0.069 | [9] -0.014 | ralimetinib 0.053 | [10] -0.048 | [11] -0.069 | [12] -0.078 | [13] -0.021 | [14] 0.074 | [15] -0.056 | [16] 0.032

BOLA2 (UniProt Q9H3K6)
Chain of UniProt Q9H3K6 (Q9H3K6 whole entry, looked up): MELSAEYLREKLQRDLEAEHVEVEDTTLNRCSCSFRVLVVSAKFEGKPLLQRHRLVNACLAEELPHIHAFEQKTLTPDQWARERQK
inactive: erlotinib 0.008 | [1] 0.078 | [2] -0.112 | [3] -0.007 | [4] 0.032 | [5] 0.01 | [6] 0.039 | [7] 0.034 | [8] 0.006 | IRAK-1-4 Inhibitor I 0.013 | ibrutinib -0.01 | [9] 0.02 | ralimetinib -0.025 | [10] 0.008 | [11] -0.025 | [12] -0.059 | [13] 0.038 | [14] -0.029 | [15] -0.022 | [16] 0.039

CDC40 (UniProt O60508)
Chain of UniProt O60508 (O60508 whole entry, looked up): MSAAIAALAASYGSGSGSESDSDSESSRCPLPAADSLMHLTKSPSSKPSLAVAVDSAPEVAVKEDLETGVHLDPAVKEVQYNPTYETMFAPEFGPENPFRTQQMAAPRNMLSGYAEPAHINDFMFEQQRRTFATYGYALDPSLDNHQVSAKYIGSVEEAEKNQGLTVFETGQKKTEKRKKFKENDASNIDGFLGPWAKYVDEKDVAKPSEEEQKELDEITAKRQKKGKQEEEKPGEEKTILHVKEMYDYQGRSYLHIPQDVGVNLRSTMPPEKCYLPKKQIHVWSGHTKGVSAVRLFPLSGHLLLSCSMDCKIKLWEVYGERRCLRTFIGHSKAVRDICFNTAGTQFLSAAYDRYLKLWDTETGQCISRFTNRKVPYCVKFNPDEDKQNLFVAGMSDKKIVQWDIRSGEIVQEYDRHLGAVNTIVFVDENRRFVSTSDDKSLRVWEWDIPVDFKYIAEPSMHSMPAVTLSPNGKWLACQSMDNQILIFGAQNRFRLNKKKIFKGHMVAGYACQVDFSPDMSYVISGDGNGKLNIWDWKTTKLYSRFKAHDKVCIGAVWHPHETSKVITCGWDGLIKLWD
active: ralimetinib -0.219
inactive: erlotinib -0.036 | [1] -0.004 | [2] -0.009 | [3] -0.037 | [4] 0.015 | [5] -0.072 | [6] -0.059 | [7] -0.023 | [8] -0.035 | IRAK-1-4 Inhibitor I 0.117 | ibrutinib 0.02 | [9] 0.034 | [10] 0.016 | [11] -0.115 | [12] 0.084 | [13] -0.019 | [14] 0.056 | [15] 0.136 | [16] -0.028

BAG4 (UniProt O95429)
Chain of UniProt O95429 (O95429 whole entry, looked up): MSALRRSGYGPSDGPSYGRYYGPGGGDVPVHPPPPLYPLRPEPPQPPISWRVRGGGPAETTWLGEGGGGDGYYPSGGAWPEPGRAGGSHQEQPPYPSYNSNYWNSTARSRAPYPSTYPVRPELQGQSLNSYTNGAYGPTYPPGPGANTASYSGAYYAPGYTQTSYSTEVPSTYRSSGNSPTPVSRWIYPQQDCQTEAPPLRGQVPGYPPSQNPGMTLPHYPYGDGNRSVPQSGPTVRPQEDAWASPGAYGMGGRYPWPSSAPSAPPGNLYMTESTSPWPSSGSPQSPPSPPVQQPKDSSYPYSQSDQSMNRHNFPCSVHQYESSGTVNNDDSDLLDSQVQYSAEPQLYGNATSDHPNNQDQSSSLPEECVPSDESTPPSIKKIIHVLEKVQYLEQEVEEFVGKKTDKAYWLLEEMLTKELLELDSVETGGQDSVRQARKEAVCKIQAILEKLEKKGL
inactive: erlotinib -0.036 | [1] 0.046 | [2] 0.075 | [3] -0.017 | [4] 0.004 | [5] -0.038 | [6] 0.021 | [7] 0.047 | [8] 0.017 | IRAK-1-4 Inhibitor I 0 | ibrutinib 0.082 | [9] 0.005 | ralimetinib -0.009 | [10] 0.02 | [11] -0.035 | [12] -0.014 | [13] 0 | [15] -0.021 | [16] -0.017
active: [14] -0.375

CCDC25 (UniProt Q86WR0)
Chain of UniProt Q86WR0 (Q86WR0 whole entry, looked up): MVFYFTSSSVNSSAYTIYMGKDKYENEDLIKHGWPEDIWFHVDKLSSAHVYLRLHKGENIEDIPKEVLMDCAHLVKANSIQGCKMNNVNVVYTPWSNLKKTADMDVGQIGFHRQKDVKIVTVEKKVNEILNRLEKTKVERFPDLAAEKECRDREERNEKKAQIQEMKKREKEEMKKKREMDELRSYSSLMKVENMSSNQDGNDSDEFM
inactive: erlotinib -0.012 | [1] 0.031 | [2] 0.031 | [3] 0.012 | [4] 0.019 | [5] 0.015 | [6] 0.007 | [7] -0.006 | [8] 0 | IRAK-1-4 Inhibitor I -0.024 | ibrutinib 0.023 | [9] -0.006 | ralimetinib -0.018 | [10] -0.013 | [11] 0.017 | [12] -0.042 | [13] -0.022 | [14] 0.03 | [15] -0.002 | [16] 0

CAMK1 (UniProt Q14012)
Chain of UniProt Q14012 (Q14012 whole entry, looked up): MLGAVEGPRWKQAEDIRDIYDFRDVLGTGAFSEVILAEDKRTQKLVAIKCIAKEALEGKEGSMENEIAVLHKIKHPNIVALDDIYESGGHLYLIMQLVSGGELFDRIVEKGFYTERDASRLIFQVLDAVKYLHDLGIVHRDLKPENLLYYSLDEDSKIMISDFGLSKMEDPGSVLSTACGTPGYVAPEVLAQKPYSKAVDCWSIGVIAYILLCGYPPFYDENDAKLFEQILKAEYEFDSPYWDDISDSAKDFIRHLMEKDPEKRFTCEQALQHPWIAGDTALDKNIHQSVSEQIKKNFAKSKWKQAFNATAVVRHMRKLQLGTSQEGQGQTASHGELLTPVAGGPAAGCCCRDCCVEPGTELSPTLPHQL
inactive: erlotinib -0.014 | [1] -0.145 | [2] 0.008 | [3] 0 | [4] 0.037 | [5] -0.011 | [6] 0.135 | [7] 0 | [8] 0.016 | IRAK-1-4 Inhibitor I 0.107 | ibrutinib 0.017 | [9] 0.009 | ralimetinib 0.004 | [10] -0.144 | [11] -0.017 | [12] -0.034 | [13] -0.003 | [14] 0.016 | [15] -0.027 | [16] 0.008

ATRIP (UniProt Q8WXE1)
Chain of UniProt Q8WXE1 (Q8WXE1 whole entry, looked up): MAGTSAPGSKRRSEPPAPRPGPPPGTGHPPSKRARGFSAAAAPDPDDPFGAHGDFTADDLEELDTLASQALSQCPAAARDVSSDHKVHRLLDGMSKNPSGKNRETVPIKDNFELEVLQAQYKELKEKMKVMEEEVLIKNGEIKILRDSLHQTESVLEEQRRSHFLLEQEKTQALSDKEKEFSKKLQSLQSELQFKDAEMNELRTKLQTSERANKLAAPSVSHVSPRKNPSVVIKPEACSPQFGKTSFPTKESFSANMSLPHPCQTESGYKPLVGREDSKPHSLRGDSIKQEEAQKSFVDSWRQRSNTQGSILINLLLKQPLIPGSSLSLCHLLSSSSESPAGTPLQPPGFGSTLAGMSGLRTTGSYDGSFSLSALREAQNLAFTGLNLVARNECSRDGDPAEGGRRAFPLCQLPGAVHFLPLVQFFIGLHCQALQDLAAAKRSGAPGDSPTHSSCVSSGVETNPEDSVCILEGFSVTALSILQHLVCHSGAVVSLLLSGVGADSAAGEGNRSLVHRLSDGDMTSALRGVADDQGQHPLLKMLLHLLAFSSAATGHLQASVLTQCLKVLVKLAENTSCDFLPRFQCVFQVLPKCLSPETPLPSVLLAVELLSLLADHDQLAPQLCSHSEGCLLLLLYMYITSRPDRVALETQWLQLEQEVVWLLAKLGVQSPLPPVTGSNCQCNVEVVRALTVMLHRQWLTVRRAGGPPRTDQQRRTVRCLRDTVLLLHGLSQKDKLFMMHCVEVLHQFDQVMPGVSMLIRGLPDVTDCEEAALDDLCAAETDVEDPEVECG
inactive: erlotinib -0.009 | [1] 0.032 | [2] -0.023 | [3] 0.227 | [4] 0.046 | [5] 0.064 | [6] 0.266 | [7] -0.059 | [8] -0.057 | IRAK-1-4 Inhibitor I 0.015 | ibrutinib 0.019 | [9] 0.129 | ralimetinib -0.007 | [10] -0.014 | [11] -0.048 | [12] 0.063 | [13] 0.005 | [14] -0.008 | [15] -0.008 | [16] -0.019

C5orf51 (UniProt A6NDU8)
Chain of UniProt A6NDU8 (A6NDU8 whole entry, looked up): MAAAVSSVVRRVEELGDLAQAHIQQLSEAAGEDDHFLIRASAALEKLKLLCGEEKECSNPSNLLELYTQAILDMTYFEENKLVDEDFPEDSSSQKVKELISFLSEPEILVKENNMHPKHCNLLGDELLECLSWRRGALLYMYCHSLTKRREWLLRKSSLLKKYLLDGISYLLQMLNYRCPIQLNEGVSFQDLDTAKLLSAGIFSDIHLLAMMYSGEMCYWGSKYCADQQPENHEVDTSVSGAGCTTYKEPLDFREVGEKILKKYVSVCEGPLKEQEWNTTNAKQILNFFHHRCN
inactive: erlotinib 0.024 | [1] 0.004 | [2] -0.008 | [3] -0.026 | [4] 0.04 | [5] 0.007 | [6] -0.038 | [7] -0.027 | [8] 0.055 | IRAK-1-4 Inhibitor I -0.025 | ibrutinib 0.052 | [9] -0.008 | ralimetinib 0.001 | [10] -0.027 | [11] 0.014 | [12] -0.005 | [13] 0.004 | [14] 0.042 | [15] 0.042 | [16] -0.001

CEP76 (UniProt Q8TAP6)
Chain of UniProt Q8TAP6 (Q8TAP6 whole entry, looked up): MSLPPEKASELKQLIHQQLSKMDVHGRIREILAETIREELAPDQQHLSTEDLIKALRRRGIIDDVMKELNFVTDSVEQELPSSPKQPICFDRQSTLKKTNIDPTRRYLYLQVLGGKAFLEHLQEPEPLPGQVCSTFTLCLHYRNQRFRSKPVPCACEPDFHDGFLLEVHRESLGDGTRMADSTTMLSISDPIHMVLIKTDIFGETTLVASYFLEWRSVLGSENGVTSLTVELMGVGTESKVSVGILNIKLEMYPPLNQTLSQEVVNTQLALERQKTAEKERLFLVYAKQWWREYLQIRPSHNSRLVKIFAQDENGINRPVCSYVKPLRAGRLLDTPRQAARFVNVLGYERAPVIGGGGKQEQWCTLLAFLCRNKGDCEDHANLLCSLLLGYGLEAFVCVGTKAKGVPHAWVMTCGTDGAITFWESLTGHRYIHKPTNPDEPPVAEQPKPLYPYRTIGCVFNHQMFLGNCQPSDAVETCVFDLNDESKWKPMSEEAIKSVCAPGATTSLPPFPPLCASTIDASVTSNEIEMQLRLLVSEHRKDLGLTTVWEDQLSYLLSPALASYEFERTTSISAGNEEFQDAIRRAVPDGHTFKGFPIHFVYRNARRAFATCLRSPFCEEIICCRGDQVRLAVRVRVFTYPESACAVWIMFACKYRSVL
inactive: erlotinib 0.005 | [1] -0.033 | [2] 0.012 | [3] 0.053 | [4] -0.072 | [5] -0.003 | [6] 0.052 | [7] -0.002 | [8] 0 | IRAK-1-4 Inhibitor I 0.056 | ibrutinib -0.004 | [9] 0.081 | ralimetinib 0.019 | [10] 0.003 | [11] -0.002 | [12] -0.019 | [13] -0.063 | [14] 0.051 | [15] 0 | [16] -0.005
